Sampled rows, rich in hits. Any-hit rate of the full collection: about 11%.
HEK293 tox: kills HEK 293 cells; AID 1345083; 94,000 tested, 6.6% active; HEK 293 viability, ATP luminescence (CellTiter-Glo), 48-72 h; Potency, µM (titrated, usually from 115 µM), inactives show top-dose activity change, negative = cytotoxicity, actives largely listed as inhibitors; also: nearly all actives have a fitted effect of over 60% in size
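Luminescence from cellular ATP, measured with CellTiter-Glo, indicates HEK 293 viability. Cells plated at 250 cells/well are treated with compound for 48 or 72 hr at 37 degree Celsius before reagent addition.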
NIH3T3 tox: kills NIH 3T3 cells. NIH 3T3 viability, CellTiter-Glo ATP luminescence, 48-72 h. Potency, µM (series often up to 96.7 µM), inactives show at the top dose activity change, negative = cytotoxicity, usual class: inhibitors. 94,000 tested, 4.3% active; also: nearly all actives have a fitted effect of over 55% in size
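Viability of NIH 3T3 cells after 48 or 72 hr compound treatment at 37 °C was assessed by CellTiter-Glo, with luminescence imaged following a 10 min room-temperature step.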
NPR1 antag: human Npr1 receptor antagonism. P16066. HEK293 hNpr1 GloSensor cGMP, ANP-stimulated luminescence. Potency, µM (highest dose often 46.3 µM), for the others: at the highest dose activity change, negative = inhibition, actives largely listed as inhibitors. 76,000 tested, 1.6% active; calls by dose curve; also: nearly all actives have a fitted effect of over 60% in size
Target sequence (P16066 whole entry, looked up): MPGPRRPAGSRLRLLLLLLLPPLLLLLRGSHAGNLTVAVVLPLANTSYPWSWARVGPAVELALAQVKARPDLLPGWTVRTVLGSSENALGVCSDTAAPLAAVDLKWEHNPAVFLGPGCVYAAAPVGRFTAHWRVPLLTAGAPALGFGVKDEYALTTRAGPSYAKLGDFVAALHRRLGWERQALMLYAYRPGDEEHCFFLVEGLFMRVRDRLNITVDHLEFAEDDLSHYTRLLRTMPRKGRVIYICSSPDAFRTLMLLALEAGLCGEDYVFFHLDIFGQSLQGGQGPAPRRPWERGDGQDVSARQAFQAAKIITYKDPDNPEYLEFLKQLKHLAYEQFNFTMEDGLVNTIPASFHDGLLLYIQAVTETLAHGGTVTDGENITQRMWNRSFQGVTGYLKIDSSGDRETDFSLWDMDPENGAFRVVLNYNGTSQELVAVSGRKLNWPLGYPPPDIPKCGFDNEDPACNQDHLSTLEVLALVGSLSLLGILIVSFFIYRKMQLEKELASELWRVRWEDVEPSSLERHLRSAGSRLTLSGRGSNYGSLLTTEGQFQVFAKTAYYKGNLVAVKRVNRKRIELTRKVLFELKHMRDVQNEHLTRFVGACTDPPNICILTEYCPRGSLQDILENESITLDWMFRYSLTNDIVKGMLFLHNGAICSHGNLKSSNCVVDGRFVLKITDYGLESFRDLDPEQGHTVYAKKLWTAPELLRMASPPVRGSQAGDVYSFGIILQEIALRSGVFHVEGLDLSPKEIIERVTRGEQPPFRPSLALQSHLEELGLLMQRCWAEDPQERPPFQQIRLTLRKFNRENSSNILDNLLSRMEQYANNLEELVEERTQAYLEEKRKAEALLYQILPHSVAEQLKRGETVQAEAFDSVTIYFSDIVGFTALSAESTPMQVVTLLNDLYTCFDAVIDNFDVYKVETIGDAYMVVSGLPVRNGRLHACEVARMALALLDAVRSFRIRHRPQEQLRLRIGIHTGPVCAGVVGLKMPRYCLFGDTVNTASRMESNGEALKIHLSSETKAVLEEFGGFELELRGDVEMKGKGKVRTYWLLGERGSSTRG
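HEK293 cells stably expressing human Npr1 and cGMP GloSensor pGS-40F, loaded 2 h with 2% GloSensor reagent, given compound 30 min at room temperature. Luminescence read before and 20 min after 0.1 nM hNppA.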
FLuc inh: inhibitors of firefly (Photinus pyralis) luciferase; purified P. pyralis luciferase, luminescence, biochemical; AID 1347043; Potency, µM (series often up to 115 µM), usual class: inhibitors; 76,000 tested, 2.5% active; P08659; also: nearly all actives have a fitted effect of over 65% in size
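Inhibitors were tested against purified firefly luciferase in a biochemical, low-substrate format (both substrates at 10uM) and luminescence measured with a CCD imager.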
The depositor's hits bear a star; i = inactive; ? = inconclusive; . = no result shown; [ ] = dose if it differs, or a comment. Unless noted, calls follow the shape of the dose curve; as a rule, active = well fitted curve in the direction sought with a large enough effect; inconclusive = small, poorly fitted or top-dose-only effect, or another doubt; inactive = no such curve, though single readings can be large; an effect the other way counts as inactive or inconclusive. % is scaled to controls: 0 for no effect and ±100 for the full control effect; potency is read from the fitted curve at half-maximal effect.

SMILES	HEK293 tox	NIH3T3 tox	NPR1 antag	FLuc inh
O=C1Cc2c(-c3ccsc3)n[nH]c2CN1Cc1ccccc1	-14.9%[172 µM]	?	-1.1%[70.6 µM]	i
Clc1ccc(-c2nnc([C@H]3CCN(Cc4ccco4)C3)o2)cc1	-21.3%[172 µM]	-36.9%[174 µM]	-6.4%[70.6 µM]	44.7µM*
O=C(N[C@H]1CO[C@H]2[C@@H]1OC[C@@H]2n1cc(COc2ccccc2)nn1)c1ccc(C(F)(F)F)cc1	i	-16.9%	-0.8%	i
Cc1ccc(S(=O)(=O)N2CCCC(Cn3cnc4cccnc43)C2)cc1F (stereo not drawn)	-28.2%	-35.4%	-18.9%	i
CC1CCN(C(=O)CCN2C[C@H](NS(C)(=O)=O)[C@@H](C(C)C)C2)CC1	i	-15.2%	0.0%	i
CC(C)NC(=O)c1ccc(-c2nnc3ccc(NC(=O)C4CCC4)cn23)cc1	?	-13.4%	-1.3%	i
CN(C)[C@@H]1C[C@H](CO)[C@@H](O)[C@H]1O	i	1.1%[230 µM]	2.8%[122 µM]	i
Cc1nn2c(c1-c1ccccc1Oc1ccccc1)N([S+](=O)([O-])c1cccnc1)CCC2	?	?	-16.9%	i
Cc1cccc(OCC(=O)Nc2cccc(-c3nnc4n3CCCC4)c2)c1	?	-29.2%	-17.2%	i
CCOc1ccc(NC(=O)Cn2c(=O)c(-c3noc(CC)n3)c3n(c2=O)CCCC3)cc1	0.0%	-15.6%	4.5%	i
COCCOC(=O)C1=C(C)N=C2SC=C(CC(=O)N3CCCCC3C)N2C1c1ccccc1 (stereo not drawn)	35.5µM*	-16.3%	-9.3%	i
Cc1nn2c(c1-c1ccccc1C(C)C)N(Cc1ccc3c(c1)CCO3)CCC2	35.5µM*	28.2µM*	-21.1%[70.6 µM]	i
COc1cccc(-c2nc(N3CCOCC3)cc3c2CN(C)C3=O)c1OC	?	?	4.5%[70.6 µM]	i
COCc1ccc2c(c1)c(OC(C)(C)C(=O)Nc1cc(C)nn1C)nn2Cc1cccnc1	i	39.8µM*	1.2%	i
Cc1ccc(-c2cc(C(=O)NCc3cccnc3)c3c(c2)ncn3C)cn1	i	100µM*	-2.7%[70.6 µM]	i
O=C(Nc1ccc2c(c1)CCC2)C1CCN(C(=O)c2ncn3c2COC(c2ccc(F)cc2)C3)CC1 (stereo not drawn)	6.8%	i	1.2%	28.2µM*
Cc1cc(NC(=O)C2CCN(C(=O)c3ncn4c3COC(c3ccc(F)cc3)C4)CC2)ccc1Cl (stereo not drawn)	-21.4%	?	-3.1%	39.8µM*
Fc1ccc(Nc2cnc3ccc(-c4ccccc4)nn23)cc1	100µM*	79.4µM*	-22.0%[70.6 µM]	i
COc1ccc(CN2C[C@H]3CN(Cc4cccnc4)CCN3C2=O)cc1	1.9%[172 µM]	0.3%[138 µM]	1.2%[70.6 µM]	i
CCc1nc2nccc(-c3ccc(OC)c(OC)c3)n2n1	?	?	5.8%	i
COc1cccc([S+](=O)([O-])NC2CCN(c3ccc4nnc(-c5ccccc5)n4n3)CC2)c1	25.1µM*	14.1µM*	.	.
NCc1ccc(-c2cccc(Cl)c2)cc1	44.7µM*	31.6µM*	.	.
O=C(Cc1cccc(Cl)c1)N[C@@H]1CN(c2ncccn2)C[C@H]1CO	-8.1%	-14.4%	-6.4%	i
CC(C)(C)CN1CCOC[C@H]1c1ncc(-c2ccc(Cl)cc2)[nH]1	79.4µM*	89.1µM*	-18.3%[70.6 µM]	i
O=C1CC2(CCN(C(=O)C3CCCN(C(=O)C4CCCC4)C3)CC2)Oc2ccccc2N1 (stereo not drawn)	-19.5%	-20.2%	.	.
SMILES	HEK293 tox	NIH3T3 tox	NPR1 antag	FLuc inh
COCC(=O)N[C@@H](Cn1cc(Br)c(=O)[nH]c1=O)C(=O)O	-2.1%[172 µM]	-3.4%[174 µM]	1.8%[70.6 µM]	i
COc1cccc(-c2ncc3c(n2)OCCN(c2ccccc2)C3=O)c1OC	?	79.4µM*	-9.1%[70.6 µM]	?
COC1C(=O)N(CC2CC2)C12CCN(C(=O)C(C)C)CC2 (stereo not drawn)	i	i	5.3%	i
CCC(=O)N1CCc2[nH]nc(C(=O)NCCCc3ccccc3)c2C1	?	?	-12.5%	i
CCCNc1cc(N2CCC(CCC(=O)N3CCN(c4ccccc4F)CC3)CC2)ncn1	?	?	12.6µM*	?
COc1ccc(F)cc1-c1cccc(C(=O)NCC(=O)NCc2ccc3c(c2)OCO3)c1	50.1µM*	?	.	.
CNC(=O)[C@@H](c1ccc(Cl)cc1)N1CCC[C@H]1C(=O)NC(C)C	-6.9%[172 µM]	i	-1.5%[70.6 µM]	i
C=CCNC(=O)Cn1nc2c(cc1=O)CCCCC2	-8.1%	i	7.2%	i
CN(C)C[C@@H]1CN(Cc2ccncc2)C[C@H]1NC(=O)c1ccc(Cl)cc1	39.8µM*	?	-9.9%	i
CS(=O)(=O)N1CCCN(C(=O)NC2CCCCC2)CCNC(=O)CC1c1ccccc1 (stereo not drawn)	i	-8.6%	4.5%	i
O=C1CC(c2ccccc2)N(Cc2ccncc2)CCCN(C(=O)CN2CCCCCC2)CCN1 (stereo not drawn)	3.1%	-16.3%	5.2%	i
Cc1ccc(CN2CCOC[C@H]2c2ncc(C(C)(C)C)[nH]2)cc1	112µM*	100µM*	-14.8%[70.6 µM]	i
COc1ccc(OC)c(CN2CCNc3cc(Nc4ccccc4)ncc3C2)c1	?	35.5µM*	-27.0%[70.6 µM]	22.4µM*
O[C@@H]1C[C@@H](c2nc(-c3ccc(F)cc3)no2)N(Cc2ccncc2)C1	70.8µM*	?	?	63.1µM*
COCCCNc1nc(-c2c(C)noc2C)cc2cc(C(C)C)oc12	89.1µM*	?	-0.5%[70.6 µM]	i
CC(C)c1ccc(CN2CCC3(CC2)COCCN3C(=O)OCc2ccccc2)cc1	50.1µM*	35.5µM*	?	i
O=C(c1ccsc1)N1CCCn2cc(-c3ccccc3F)nc21	-13.5%	i	-4.2%	35.5µM*
COc1cccc(-c2nc(N3CCOCC3)cc3c2CN(C)C3=O)c1	?	15.8µM*	3.9%[70.6 µM]	i
Cc1ccc(NC(=O)c2cc3c(s2)CN(C2CC2)C3)cc1	?	?	-30.1%	8.91µM*
O=S(=O)(c1ccccc1)c1nnn2c1nc(NC1CCCC1)c1ccccc12	-25.8%	-22.2%	.	.
Cc1ccc(NC(=O)N2CCCC(c3noc(COc4ccccc4)n3)C2)c(C)c1 (stereo not drawn)	?	?	12.6µM*	?
CC(=O)N1Cc2ccccc2CC2(CCN(C)CC2)C1	-5.6%[172 µM]	2.6%[138 µM]	.	.
Cc1nn(C)c2nc(-c3ccccn3)nc(NCC(c3ccco3)N(C)C)c12 (stereo not drawn)	28.2µM*	?	-1.3%	i
O=C(c1ccncc1)N1CCC2(CC1)NC(=O)N(Cc1ccccc1Cl)C2=O	5.7%	3.8%	7.0%	i

Compound activity as filed in PubChem.
